# Columns and labels:
# Test in all cases: PBM binding z-score (relative to random genomic background probes); higher = stronger binding; sequences stand for … in GC…GCGATTGACAGCGTAGAATGAAGG
# [1] = tested on: PPARg:RXRa DBDmut IVT, anti-RXR (DBD mutation: RXRa K156A/R161A, NR concentration 270 nM, RXRa partner concentration 90 nM)
# How it was run: (§1)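 For binding z-scores, the reference was random background probes on custom Agilent 4×180K protein-binding microarrays. These arrays were incubated 1 h with ligand-free nuclear receptor dimers in PBS pH 7.4, 2% milk, 0.02% Triton X-100, 1 mM DTT, 0.2 mg/mL BSA and 0.4 mg/ml salmon testes DNA. Fluorescence was scanned after antibody detection of each partner (one per run) and regression-normalized.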
# [2] = tested on: PPARg:RXRa IVT, anti-PPARg (NR concentration 270 nM, RXRa partner concentration 90 nM)
# How it was run: as §1
# [3] = tested on: PPARg homodimer (NR concentration 180 nM)
# How it was run: as §1
# [4] = tested on: PXR:RXRa (NR concentration 270 nM, RXRa partner concentration 90 nM)
# How it was run: as §1
# [5] = tested on: PXR homodimer (NR concentration 270 nM)
# How it was run: as §1
# [6] = tested on: RARa:RXR (NR concentration 270 nM, RXRa partner concentration 90 nM)
# How it was run: as §1
# [7] = tested on: RARa homodimer (NR concentration 270 nM)
# How it was run: as §1
# [8] = tested on: RARb:RXRa (NR concentration 270 nM, RXRa partner concentration 90 nM)
# How it was run: as §1
# [9] = tested on: RARb homodimer (NR concentration 270 nM)
# How it was run: as §1
# [10] = tested on: RARg:RXRa (NR concentration 270 nM, RXRa partner concentration 90 nM)
# How it was run: as §1
# [11] = tested on: RARg homodimer (NR concentration 270 nM)
# How it was run: as §1
# [12] = tested on: RXRa DBDmut IVT, anti-RXR (DBD mutation: RXRa K156A/R161A, NR concentration 90 nM)
# How it was run: as §1
# [13] = tested on: RXRa homodimer (NR concentration 180 nM)
# How it was run: as §1
# [14] = tested on: THRa:RXRa (NR concentration 90 nM, RXRa partner concentration 90 nM)
# How it was run: as §1
# [15] = tested on: THRa homodimer (NR concentration 90 nM)
# How it was run: as §1
# [16] = tested on: VDR:RXRa (NR concentration 270 nM, RXRa partner concentration 90 nM)
# How it was run: as §1
# [17] = tested on: VDR homodimer (NR concentration 270 nM)
# How it was run: as §1
# [18] = tested on: PPARg DBDmut IVT, anti-PPARg (DBD mutation: PPARg1 K132A/R137A, NR concentration 270 nM)
# How it was run: as §1
Sequence,PBM binding z-score [1],PBM binding z-score [2],PBM binding z-score [3],PBM binding z-score [4],PBM binding z-score [5],PBM binding z-score [6],PBM binding z-score [7],PBM binding z-score [8],PBM binding z-score [9],PBM binding z-score [10],PBM binding z-score [11],PBM binding z-score [12],PBM binding z-score [13],PBM binding z-score [14],PBM binding z-score [15],PBM binding z-score [16],PBM binding z-score [17],PBM binding z-score [18]
TCGAGTAGGTTACGAGGGCATTCAGGGATGAAGA,3.87,4.89,0.36,1.43,0.25,1.69,-0.742,1.63,1.43,1.55,1.13,0.248,1.58,3.1,0.0603,2.32,1.27,–
CCGATTAGGTTACGAGGGGGCATTCAGTGCGAAT,3.12,3.4,1.22,4.69,3.98,2.28,0.441,2.49,2.56,3.12,2.54,1.96,1.52,3.91,1.57,5.1,2.8,–
CCGACTAGGTTACGAGGGGGCATTCAGTGCGAAT,4.63,4.93,1.66,4.6,5.23,2.64,0.38,2.02,2.21,2.97,2.26,1.5,1.62,3.52,0.757,4.96,3.12,–
CCGAGTAGGTTACGAAGGGGCATTCAGTGCGAAT,4.07,3.33,0.383,2.86,1.4,1.04,0.184,1.56,1.42,1.22,1.2,0.309,0.781,2.26,-0.808,3.08,1.23,–
TCGAGTAGGTAACGGGGGCATTCAGGGATGAAGA,4.46,5.38,1.54,2.44,1.58,2.48,0.232,1.74,1.54,2.02,1.09,1.75,1.74,3.76,1.33,3.38,2.49,–
CGAACTAGGTCAACAGGACAGTGAAGAGGTTGGA,8.18,8.23,1.93,1.28,0.261,2.27,0.467,4.23,3.39,4.36,5.29,1.54,3.09,2.81,0.737,–,0.504,0.713
CTGAGTAGGTTACGAGGGGGCATTCAGTGCGAAT,6.01,6.11,1.78,4.54,4.99,3,0.52,2.26,2.18,3.13,2.47,1.46,1.72,3.67,0.778,5.14,3.31,–
CCGAGTAGGTTACGACGGGGCATTCAGTGCGAAT,3.85,3.21,0.811,1.68,0.127,1.17,-0.209,1.23,0.791,0.882,0.746,-0.202,0.769,2,-0.61,1.49,0.32,–
TCGAGTAGGTTACGGGGACATTCAGGGATGAAGA,4.18,4.72,1.95,0.696,-0.0868,1.17,0.0881,1.43,1.42,1.26,1.01,0.561,1.09,2.77,1.57,1.27,1.1,–
CGAACTAAGTCAAAGGACAGTGAAAGGCGACGTA,0.998,1.31,0.434,-0.186,-0.123,0.156,0.0596,1.29,1.11,0.597,1.1,0.0633,–,0.219,-0.0369,-0.259,-0.13,0.266
CGAACTAGGTCACCAGGACAGCGAAGAGGTTGGA,7.82,8.67,2.15,1.34,-0.232,2.32,0.196,4.21,3.27,–,5.1,1.22,3.19,3.27,1.62,1.88,0.423,0.871
ATATGTAGGTTTGGGTCATTCAGAAAGTAGGGAA,2.79,3.08,2.99,2.17,1.25,2.47,2.33,2.07,2.2,1.92,1.33,1.36,2.05,2.74,2.23,–,2.22,1.3
CCCAGTAGGTTACGAGGGGGCATTCAGTGCGAAT,5.3,5.49,1.71,4.89,5.08,2.68,0.297,2.2,2.13,3.35,2.76,0.746,2.04,3.89,0.525,5.29,3.62,–
CGAACTAGGGCACCAGGACAGTGAAGAGGTTGGA,7.2,6.94,0.184,-0.709,-0.309,-0.404,-1.02,1.42,0.758,0.748,1.34,0.0116,0.278,1.05,0.327,–,-0.274,-0.192
CGAACTAGGTCAAAGAACAGTGAAAGGCGACGTA,7.89,8.03,0.602,0.752,-0.206,1.51,-0.184,3.58,2.03,3.41,4.27,1.3,3,2.06,0.033,–,0.121,1.2
CCGAGTAGGTTACAAGGGGGCATTCAGTGCGAAT,4.32,4.29,1.99,4.6,5.19,3,0.759,2.17,2.41,2.84,2.42,1.47,2.1,3.61,0.507,5.11,3.51,–
ATAGGTAGGTTAGGGTCATTCAGAAAGTAGGGAA,3.34,4.16,3.27,5.14,3.11,5.48,3.2,4,3.99,4.32,4.06,2.36,5.28,4.76,3.77,–,4.51,1.6

Sequence,PBM binding z-score [1],PBM binding z-score [2],PBM binding z-score [3],PBM binding z-score [4],PBM binding z-score [5],PBM binding z-score [6],PBM binding z-score [7],PBM binding z-score [8],PBM binding z-score [9],PBM binding z-score [10],PBM binding z-score [11],PBM binding z-score [12],PBM binding z-score [13],PBM binding z-score [14],PBM binding z-score [15],PBM binding z-score [16],PBM binding z-score [17],PBM binding z-score [18]
CTATGTAGGTTAAGGGGGTCATGCAGTTTGAAAG,7.51,7.75,4.7,5.74,8.41,6,1.78,3.79,4.24,5.46,4.16,2.12,6.12,4.11,2.49,7.13,5,–
CCGAGTAGCTTACGAGGGGGCATTCAGTGCGAAT,0.648,0.528,0.745,2.64,5.04,1.67,-0.103,0.8,1,1.05,0.544,1.5,0.627,1.8,-0.07,3.41,2.86,–
ATATGTAGGTTAGGGTCATTCTGAAAGTAGGGAA,6.26,6.44,2.88,4.18,1.87,–,1.91,3.35,3.35,3.61,2.78,2.79,4.88,4.05,3.12,–,3.77,1.97
CTATGTAGGTTAAGGGGGTCATTCACTTTGAAAG,7.7,7.41,3.47,5.59,4.83,5.77,1.84,3.4,3.95,5.11,4.05,2.33,5.85,3.53,1.72,7.21,5.5,–
CGAACTAGGTCACCAGAACAGTGAAGAGGTTGGA,8.55,8.85,1.64,1.29,-0.143,2.45,0.0997,4.2,3.14,4.44,5.22,1.11,–,2.87,0.853,–,0.565,1.39
ATATGTAGGTTAGCGTCATTCAGAAAGTAGGGAA,6.57,6.84,0.87,-0.0758,0.0634,-0.121,0.244,0.594,0.285,0.435,0.62,-0.0875,–,0.15,-0.253,0.0435,0.0488,1.38
CGAACTAGGTCAAAGGTCAGTGAAAGGCGACGTA,8.37,9.1,5.51,–,0.306,–,2.87,–,5.03,–,6.89,2.37,–,4.55,1.2,5.88,1.85,4.58
CGAACTAAGTCACCAGGACAGTGAAGAGGTTGGA,2.13,1.61,0.131,-0.257,0.203,0.00404,-0.12,0.526,0.502,–,0.343,0.000632,0.285,1.27,0.708,-0.118,0.106,-0.0362
CCGAGTAGGTTAAGAGGGGGCATTCAGTGCGAAT,4.47,4.75,2.41,4.95,6.8,2.7,1.37,2.28,2.25,2.76,2.49,2.04,1.76,3.73,0.843,5.44,4.02,–
CTATGTAGGTTAAGGGGGTCATTGAGTTTGAAAG,7.65,7.94,3.37,6.54,12.9,6.15,1.4,3.78,4.02,5.46,4.18,2.81,5.76,4.01,2.02,–,7.05,–
TCGAGTAGGTTACGGGGGAATTCAGGGATGAAGA,4.46,4.91,1.34,1.33,0.36,1.17,-0.238,1.62,1.1,1.42,1.05,0.995,1.37,1.93,0.716,1.25,0.477,–
CCGAGTAGGTTACGAGGGGGCAGTCAGTGCGAAT,4.71,4.53,2.79,3.74,1.86,2.38,0.525,2.15,2.02,2.81,2.42,0.582,1.55,3.29,0.478,–,1.68,–
TCGAATAGGTTACGGGGGCATTCAGGGATGAAGA,4.48,5.46,2.1,3.82,1.8,3.69,1.33,3.33,2.78,4.18,3.02,2.78,3.99,4.29,1.9,4.6,3.3,–
CCGAGTAGGTTACGAGGGGGCACTCAGTGCGAAT,4.86,4.51,1.46,4.32,3.02,2.87,0.931,2.04,2.29,3.19,2.39,0.868,2.17,3.74,0.205,4.68,2.68,–
CTATGTAGGTTAAGGGGCTCATTCAGTTTGAAAG,7.02,6.52,1.36,0.403,0.167,0.505,0.222,0.689,0.464,0.537,0.331,0.357,0.409,0.521,0.0604,–,0.323,–
TCTAGTAGGTTACGGGGGCATTCAGGGATGAAGA,6.73,7,2.93,3.79,2.71,3.63,1.37,3.21,2.73,3.98,3.21,2.95,3.28,4.01,2.2,4.39,3.82,–

# — the supplement of paper PMC6555819
